According to PubChem BioAssay AID1851 (National Center for Advancing Translational Sciences (NCATS), 2009):
“And” between values parts separate entries of the source, which are not always exact repeats. Identical values can stand only once. Among all 16,000 compounds or so, about 4,000 (25%) were called active. Inconclusive results (about 26%) are left out. Calls come from the whole dose curve; as a rule, active = well fitted curve in the direction sought with a large enough effect; inconclusive = small, poorly fitted or top-dose-only effect, or effect the other way; inactive = no such curve, though single readings can be large or run the other way. A selection follows. The source holds several records for some structures; these can differ, active in one and inactive in another.

Target: Cytochrome P450 2C9 (Homo sapiens) (UniProt P11712)
Experiment: Cytochrome panel assay with activity outcomes
Conditions: recombinant CYP, pro-luciferin dealkylation, luminescence, p450-cyp2c9; series mostly up to 57.1 µM
% is set by controls: 0 for no effect and ±100 for the full control effect.

Sequence of Cytochrome P450 2C9 (Homo sapiens) (P11712 whole entry, looked up): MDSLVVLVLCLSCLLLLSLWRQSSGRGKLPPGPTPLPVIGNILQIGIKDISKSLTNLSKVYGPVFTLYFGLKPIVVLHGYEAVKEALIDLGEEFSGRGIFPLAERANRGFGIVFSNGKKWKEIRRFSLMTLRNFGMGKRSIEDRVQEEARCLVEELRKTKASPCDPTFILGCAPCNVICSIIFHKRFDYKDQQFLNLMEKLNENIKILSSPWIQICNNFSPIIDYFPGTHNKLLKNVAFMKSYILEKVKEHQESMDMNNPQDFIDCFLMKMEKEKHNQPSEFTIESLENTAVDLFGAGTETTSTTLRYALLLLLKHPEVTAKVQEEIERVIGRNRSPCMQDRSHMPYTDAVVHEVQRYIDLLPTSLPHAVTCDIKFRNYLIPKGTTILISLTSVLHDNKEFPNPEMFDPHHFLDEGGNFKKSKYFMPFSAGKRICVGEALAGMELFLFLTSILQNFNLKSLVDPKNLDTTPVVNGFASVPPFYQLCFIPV

AC50, inactive:
CN(C)c1ncc2nc(-c3cccc(C#N)c3)c(=O)n(C[C@H]3CCCO3)c2n1
Cc1ccc(C)c(S(=O)(=O)NC(CC(C)C)C(=O)O)c1 (configuration not stated)
COc1cc([C@H](O)CO)ccc1O
CCCN1C[C@@H](CSC)C[C@H]2c3cccc4[nH]cc(c34)C[C@@H]21
CC[C@@H]1OC(=O)[C@H](C)[C@H](O[C@@H]2C[C@](C)(OC)[C@H](O)[C@H](C)O2)[C@H](C)[C@H](O[C@@H]2O[C@@H](C)C[C@@H](N(C)C)[C@@H]2O)[C@](C)(O)C[C@H](C)C(=NOCOCCOC)[C@H](C)[C@H](O)[C@]1(C)O
CCn1cc(C(=O)NCC(=O)OC)c2cc(OC)c(OC)cc2c1=O
O=c1ccn([C@@H]2O[C@@H](COP(=O)(O)OP(=O)(O)O)[C@H](O)[C@@H]2O)c(=O)[nH]1
S=C(Nc1cccc(Cl)c1)NC1CCCCC1
Cc1cc(C)nc(NS(=O)(=O)c2ccc(N)cc2)n1
N[C@H](C(=O)O)c1ccc(C(=O)O)cc1
Cc1cc(C=O)c(C)n1-c1ccc(NC2CCCC2)c([N+](=O)[O-])c1
CCOC(=O)CSc1nnc(Cc2cc(=O)[nH]c(=O)[nH]2)n1-c1cccc(OC)c1
CC(CC(=O)O)CC(=O)Nc1ccc(S(N)(=O)=O)cc1 (configuration not stated)
CN(C)CCOC(=O)COc1ccc(Cl)cc1
Nc1ccc(S(=O)(=O)NC(=O)c2ccccc2)cc1
CCN1CCC[C@H]1CNC(=O)c1cc(S(N)(=O)=O)ccc1OC
Cc1ncc(CO)c(CO)c1O
CN1CCN(C(c2ccccc2)c2ccccc2)CC1
CCCn1c(N)[n+](CC(=O)c2ccco2)c2ccccc21
O=c1cc(CN2CCN(c3ccc(F)cc3)CC2)c2cc3c(cc2o1)CCCC3
Cc1ccc(Cn2cnc3c(nnn3Cc3ccc(Cl)cc3)c2=O)cc1
O=C(Nc1ccccc1)N1CCCC2(CCN(C(=O)c3cnccn3)CC2)C1
Cc1cc(C)c(C)c(S(=O)(=O)ON2C(=O)c3ccccc3C2=O)c1C
CCSc1nc2c(c(=O)[nH]1)C(c1ccccn1)C1=C(CC(C)(C)CC1=O)N2 (configuration not stated)
CCCC(=O)NNC(=O)Nc1ccccc1
CCN(CC)CCn1c(=S)[nH]c2cc3c(cc2c1=O)OCO3
COc1ccc(C(O)c2nccn2Cc2ccccc2)cc1 (configuration not stated)
CNC(=S)Nc1ccc2nc(C)c(C)nc2c1
O=C(COC(=O)COc1ccccc1)Nc1ccc(OC(F)(F)F)cc1
C/C(=C(/CCO)SSC[C@@H]1CCCO1)N(C=O)Cc1cnc(C)nc1N
COC(=O)CCC(=O)Nc1cccc2ccccc12
COc1ccc(N2CCN(C(=S)Nc3cc(C)ccc3C)CC2)cc1
O=C(CCc1nc2ccccc2c(=O)[nH]1)OCC(=O)N1CCN(S(=O)(=O)c2ccccc2)CC1
OCCN1CCN(CCOc2cccc(Cl)c2)CC1
CC(C)(C)C(=O)Nc1nnc(SCC(=O)NCc2cccs2)s1
CCOC(=O)c1cnc2c(cnn2CC)c1NN=C(C)C
O=C(O)CP(=O)(O)O

AC50, inactive and 3.16 µM (active):
CN(C)CCC[C@@]1(c2ccc(F)cc2)OCc2cc(C#N)ccc21

AC50, active:
CC[C@H](c1ccc(O)cc1)[C@@H](CC)c1ccc(O)cc1 5.01 µM
CCOC(=O)C1=C(C)N=C2c3ccccc3C(=O)C2C1c1ccc(C)cc1 (configuration not stated) 0.891 µM
Cc1nn(-c2ccccc2)c2c1C(c1ccc(O)c(O)c1)N1C(=N2)C(Nc2ccccc2)=Nc2ccccc21 (configuration not stated) 1.26 µM
O=[N+]([O-])c1ccc(-c2cnc(SCc3ccccc3Cl)[nH]2)cc1 3.98 µM
Cc1ccc(NC(=O)CCc2ccc(S(=O)(=O)NC3CCCCC3)cc2)cc1 3.98 µM
CCOC(=O)CC(NC(=O)c1ccc(C)cc1)c1ccc(C)cc1 (configuration not stated) 15.8 µM
COc1ccc(NC(=O)CCOc2ccccc2)cc1 11.2 µM
Cc1cc(C)c(S(C)(=O)=O)c(Oc2ccc(C(C)(C)C)cc2)n1 7.08 µM
CCOc1cc(/C=C2/C(=N)N3C=CSC3=NC2=O)ccc1OCCCOc1ccccc1C 0.631 µM
CCC(CC)C(=O)Nc1c2c(nn1-c1ccc(OC)cc1)CS(=O)(=O)C2 7.94 µM
Cc1ccc(/C(O)=C2/C(=O)C(=O)N(CCCn3ccnc3)C2c2ccccn2)cc1 (configuration not stated) 4.47 µM
CC(=O)C1=C(NC(=O)c2ccc(F)cc2)CC2C1C2(C)C (configuration not stated) 3.55 µM
Cc1nc2cnc(Oc3ccccc3)nc2n(Cc2cccs2)c1=O 25.1 µM
CCc1c(O)nc2sc3ccccc3n2c1=O 3.16 µM
COc1cccc(CNC(=O)CCNC(=O)Cn2ccc3ccccc3c2=O)c1 3.16 µM
O=C(CSCc1ccccc1)Nc1cccc(C(=O)Nc2ccccc2C(=O)O)c1 0.447 µM
COc1ccc(-c2nc(-c3ccccc3)c(-c3cc([N+](=O)[O-])ccc3C)[nH]2)cc1O 10 µM
O=c1c(-c2cccc(Cl)c2)nc2cncnc2n1Cc1ccccc1 1.26 µM
C#CCn1c(S(=O)(=O)Cc2ccc(OC)cc2)nc(-c2ccccc2)c1-c1ccccc1 2.82 µM
CC(Oc1ccccc1)c1ccnn1S(=O)(=O)c1ccccc1 (configuration not stated) 4.47 µM
NS(=O)(=O)c1ccc(NS(=O)(=O)c2ccc(NC(=O)c3ccc(-c4ccccc4)cc3)cc2)cc1 0.2 µM
Cc1ccc(C2C3=C(CCCC3=O)Nc3nc(SCC(=O)NCc4ccco4)[nH]c(=O)c32)cc1 (configuration not stated) 5.01 µM
Cc1ccc(C(=O)NC(=S)Nc2ccc(S(=O)(=O)N3CCN(C)CC3)cc2)cc1 14.1 µM
Clc1ccc(/C=N/Nc2nnc(-c3ncc[nH]3)c3ccccc23)cc1 5.01 µM
CC(C)(C)C(=O)N(CCN(C(=O)C(C)(C)C)c1ccccc1)c1ccccc1 15.8 µM
COc1ccc(CCNC(=O)c2ccc3c(=O)n(Cc4ccco4)c(=S)[nH]c3c2)cc1OC 4.47 µM
Cc1oc(=O)c(NC(=O)c2ccccc2)cc1C(=O)c1ccccc1 12.6 µM
Cc1ccc(N=CC2=C(O)CC(c3ccco3)CC2=O)cc1 (configuration not stated) 8.91 µM
Clc1ccc(Sc2cc(N3CCOCC3)nc(-c3ccccc3)n2)cc1 10 µM
COc1ccc(OC)c(Nc2nc(-c3sc(NC(=O)c4ccccc4)nc3C)cs2)c1 3.55 µM
CCOC(=O)c1[nH]c2cc(OC)c(OC)cc2c1NC(=O)c1nonc1C 0.708 µM
Cc1ccccc1-n1ncc2c(SCC(=O)N3c4ccccc4CC3C)ncnc21 (configuration not stated) 10 µM

activity, negative = inhibition, inactive:
CC(=O)CC(=O)Nc1ccc2ccccc2c1 21.1% [at 11.4 µM]
CS(=O)(=O)Nc1cccc(-c2nc(N3CCOCC3)c3ccccc3n2)c1 -0.621% [at 2.29 µM]
O=C(O)c1nnsc1COCc1ccccc1 -2.96% [at 11.4 µM]
N#Cc1cccc(-c2nccc(NCc3cccnc3)n2)c1 -11.5% [at 2.29 µM]
Cc1ccc(S(=O)(=O)NC(=O)Nc2ncn[nH]2)cc1 4.99% [at 11.4 µM]
CC(C)C(O)(C(C)C)C(C)C -0.763% [at 11.4 µM]
COc1cc2nc(N(C)CCCNC(=O)[C@@H]3CCCO3)nc(N)c2cc1OC -16.9% [at 25.6 µM]
Cc1nnc(NS(=O)(=O)c2ccc(N)cc2)s1 -21.3% [at 25.6 µM]
Cc1cc2c(nc1C)CCCN2C[C@@H](O)CN1CCN(C)CC1 29.4% [at 11.4 µM]
Cc1cccc(CNc2ncncc2-c2ccccc2Cl)c1 7.19% [at 2.29 µM]
COCCNc1ccnc(-c2c(C)noc2C)n1 17.7% [at 2.29 µM]
CN(Cc1ccco1)c1ncnc2ccc(-c3cccnc3)cc12 -16.8% [at 2.29 µM]
COc1ccccc1-c1nccc(NCc2cccnc2)n1 -15.5% [at 2.29 µM]
FC(F)(F)c1ccccc1-c1cncnc1NCc1cccnc1 6.26% [at 2.29 µM]
Cc1noc(C)c1-c1cc(NC2CC2)ncn1 -1.99% [at 2.29 µM]
CN(C)S(=O)(=O)Nc1ccccn1 0.0893% [at 11.4 µM]
C[C@@H](CNC(N)=O)NC(N)=O 20.8% [at 11.4 µM]
O=C(O)c1cc(N=Nc2ccc([N+](=O)[O-])cc2)ccc1O -19.1% [at 11.4 µM]
COc1cccc(-c2nccc(-n3ccnc3)n2)c1 -24.4% [at 2.29 µM]
COc1ccccc1-c1nc(NCCN2CCOCC2)c2ccccc2n1 14% [at 2.29 µM]
CCOC(=O)N/N=C1/C[C@@H](O)[C@@H](O)[C@@H]2[C@@H]3C(=O)N(c4cccc(Oc5ccccc5)c4)C(=O)[C@H]3CC[C@H]12 7.2% [at 11.4 µM]
CN(C)Cc1cc(C(C)(C)C)ccc1-c1ccc(C(C)(C)C)cc1CN(C)C 12.6% [at 11.4 µM]
